“And” between values parts separate entries of the source, which are not always exact repeats. Equal values may be shown once. Results filed as inconclusive are left out. The source made the active and inactive calls. Unless noted, calls follow the shape of the dose curve; as a rule, active = well fitted curve in the direction sought with a large enough effect; inconclusive = small, poorly fitted or top-dose-only effect, or another doubt; inactive = no such curve, though single readings can be large; an effect the other way counts as inactive or inconclusive.
What was measured:
[1] = biological target: Estrogen receptor (Homo sapiens) (UniProt P03372); test: qHTS assay for small molecule antagonists of estrogen receptor alpha signaling (AID 588513; active = well fitted curve in the direction sought with a large enough effect in the signal ratio, with a control signal flat, not every such curve was filed as active; the % refers to the signal ratio; also: potency is read from the fitted curve at half-maximal effect)
Outline: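 Beta-lactamase reporter, antagonist mode, HEK 293 GripTite cells; 0.5nM E2 stimulus, 18 h, 37 C; CCF4 dye 2 h RT; fluorescence. IC50 and efficacy from Hill fits, normalized to E2 and DMSO.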

[2] = biological target: Thyroid hormone receptor beta (Homo sapiens) (UniProt P10828); test: qHTS assay for small molecule agonists of thyroid hormone receptor beta signaling (AID 588545; calls by dose curve;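 also: 0% = DMSO only and 100% = 10 nM T3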)
Outline: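 Stimulation of a TR-driven beta-lactamase reporter was quantified in GripTite HEK 293 cells. Compound series ran for 18 hrs; curves were normalized to T3 and DMSO controls and fitted to yield EC50.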

[3] = qHTS assay for environmental chemicals that activate the Aryl hydrocarbon Receptor (AhR) signaling pathway (AID 651777); conditions: 1A2-DRE human hepatoma cells, luciferase, 24 h; activation: stronger effect = higher value; also: % of control where 0% means no effect; nearly all actives have a fitted effect of over 15% in size
Outline: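 Quantitative HTS in stably transfected human liver-derived cells whose luciferase gene sits downstream of the CYP1A2 promoter and dioxin response element. After 24 hr exposure at 37 C, One-Glo luminescence was measured.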

[4] = biological target: Peroxisome proliferator-activated receptor alpha (Homo sapiens) (UniProt Q07869); test: qHTS assay for small molecule agonists of the peroxisome proliferator-activated receptor alpha (PPARalpha) signaling pathway (AID 651778); conditions: PathHunter PPARalpha complementation, chemiluminescence, 6 h; max response: stronger effect = higher value; also: % of control where 0% means no effect
Outline: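 Cells plated at 2,000/well and held overnight at 37 C, 5% CO2, then compound added by pin tool for 6 hr; after PathHunter detection reagent and 60 min at room temperature, chemiluminescence from enzyme complementation was read.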

[5] = qHTS assay for small molecule agonists of the antioxidant response element (ARE) signaling pathway measured by Nrf2-dependant transcriptional activity (AID 720636; active = well fitted curve in the direction sought with a large enough effect in the repeat runs; an effect the other way counts as inactive or inconclusive; also: % of control where 0% means no effect)
Outline: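 Quantitative HTS format in HepG2 cells stably expressing an ARE-luciferase reporter; 16 hr compound treatment at 37 C, luciferase signal detected with ONE-Glo.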

[6] = qHTS assay for small molecule agonists of the antioxidant response element (ARE) signaling pathway measured by Nrf2-dependant transcriptional activity - cell viability counter screen (AID 720653; active = well fitted curve in the direction sought with a large enough effect in the repeat runs; an effect the other way counts as inactive or inconclusive; also: % is scaled to controls: 0 for no effect and ±100 for the full control effect); conditions: ARE-bla HepG2 viability, CellTiter-Glo ATP luminescence, 16 h; max response: stronger effect = lower value
Outline: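 ARE-bla HepG2 cells (2,000/well) rested 5 hrs at 37C/5% CO2, then exposed to compounds in DMSO for 16 hrs. Viability was read in the same wells as intracellular ATP by luminescence, 30 min at room temperature after reagent addition.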

[7] = qHTS assay for cell viability of HEK293 cells (AID 743288); conditions: ATP luminescence (CellTiter-Glo), 18 h; max response: stronger effect = lower value; also: % is scaled to controls: 0 for no effect and ±100 for the full control effect; nearly all actives have a fitted effect of over 50% in size
Outline: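 ATP luminescence (CellTiter-Glo) reports metabolically competent cell number after parental HEK293 cells, 2,000/well, were treated with DMSO-dissolved compounds for 18 h at 37 C; reagent incubation 30 min, room temperature.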

[8] = qHTS assay for cell viability of the p53RE-bla HCT-116 cell line (AID 743292); also: nearly all actives have a fitted effect of over 55% in size; also: potency is read from the fitted curve at half-maximal effect
Outline: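 Viability of compound-treated p53RE-bla HCT-116 cells is taken from ATP-dependent luciferase luminescence. Treatment lasts 16 h at 37 C after a 5 h settling period; detection follows 30 min at room temperature.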

[9] = biological target: Nuclear receptor subfamily 1 group I member 2 (Rattus norvegicus) (UniProt Q9R1A7); test: qHTS assay for small molecule activators of the rat pregnane X receptor (rPXR) signaling pathway (AID 651751; call rule not given here; also: 0% is about no effect); conditions: rPXR reporter cells, luciferase (One-Glo), 24 h
[10] = biological target: Peroxisome proliferator-activated receptor gamma (Homo sapiens) (UniProt P37231); test: qHTS assay for small molecule agonists of peroxisome proliferator-activated receptor gamma signaling (AID 588536; active = well fitted curve in the direction sought with a large enough effect in the signal ratio, with a control signal flat, not every such curve was filed as active; the % refers to the signal ratio;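 also: 0% = DMSO basal wells and 100% = rosiglitazone at 2 µM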)
Outline: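 Using GeneBLAzer HEK293 cells, response was quantified by CCF4 fluorescence and normalized between basal DMSO (0%) and rosiglitazone 2 uM (100%); curves yielded half-maximal stimulation concentration and efficacy.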

[11] = biological target: Peroxisome proliferator-activated receptor gamma (Homo sapiens) (UniProt P37231); test: qHTS assay for small molecule antagonists of peroxisome proliferator-activated receptor gamma signaling (AID 588537; active = well fitted inhibition curve with a large enough effect in the signal ratio, with a control signal flat, not every such curve was filed as active; the % refers to the signal ratio;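 also: reporter cells co-stimulated with 50 nM rosiglitazone agonist during compound treatment; % of control where 0% means no effect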)
Outline: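 HEK293 cells, PPAR-gamma-UAS-bla, 3000/well. Pre-incubation 6-6.5 h, 37 C. Compound titration with rosiglitazone 50 nM final, 16 h. CCF4 dye, 2 h RT, dual-emission fluorescence.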

[12] = biological target: Vitamin D3 receptor (Homo sapiens) (UniProt P11473); test: qHTS assay for small molecule antagonists of vitamin D receptor signaling (AID 588541; calls by dose curve;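 also: receptor activated by calcitriol during compound treatment; series mostly up to about 77 µM; % is scaled to controls: 0 for no effect and ±100 for the full control effect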)
Outline: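 VDR-UAS-bla HEK293T cells (2000/well, 2% charcoal-stripped FBS) were treated with titrated compounds plus 1-alpha,25-dihydroxyvitamin D3 (50 nM or 3 nM final) for 16 h at 37 C. CCF4 beta-lactamase fluorescence was read; Hill fits gave IC50.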

[13] = biological target: Vitamin D3 receptor (Homo sapiens) (UniProt P11473); test: qHTS assay for small molecule agonists of vitamin D receptor signaling (AID 588543; calls by dose curve;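 also: 0% = DMSO basal and 100% = reference agonist control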)
Outline: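 β-lactamase reporter, VDR-UAS-bla HEK293T, agonist mode. Cells plated 5 h at 37 °C, compound titration 16 h at 37 °C, CCF4 dye 2 h RT, ratio 460/530 nm. Hill fit → EC50, efficacy vs 50 nM 1α,25-(OH)2D3.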

[14] = qHTS assay for small molecule agonists of retinoid X receptor alpha signaling (AID 588544; calls by dose curve;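 as to activation: 0% = DMSO basal wells and 100% = reference agonist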); conditions: HEK293T RXRa-UAS-bla, beta-lactamase reporter, 18 h; 530 nm emission
[15] = biological target: Retinoic acid receptor RXR-alpha (Homo sapiens) (UniProt P19793); test: as above
[16] = qHTS assay for small molecule antagonists of retinoid X receptor alpha signaling (AID 588546; active = well fitted inhibition curve with a large enough effect in the signal ratio, with a control signal flat, not every such curve was filed as active; the % refers to the signal ratio;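 also: cells stimulated with 9-cis-retinoic acid as agonist; % is scaled to controls: 0 for no effect and ±100 for the full control effect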); conditions: HEK293T RXRa-UAS-bla, beta-lactamase ratio, antagonist mode; measured here: W530 green channel, cytotoxicity proxy
Outline: (§1)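 Beta-lactamase reporter inhibition, read as CCF4 fluorescence ratio (ex 405, em 460/530 nm) after 2 h at RT. HEK293T UAS-bla cells, 2500/well, were stimulated with 9-cis-RA at 500 or 100 nM final alongside test compound for 18 h at 37 C.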

[17] = biological target: Retinoic acid receptor RXR-alpha (Homo sapiens) (UniProt P19793); test: as above; conditions: HEK293T RXRa-UAS-bla, beta-lactamase ratio, antagonist mode
Outline: as §1

[18] = biological target: Peroxisome proliferator-activated receptor delta (Homo sapiens) (UniProt Q03181); test: qHTS assay for small molecule agonists of peroxisome proliferator-activated receptor delta signaling (AID 588534; calls by dose curve;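 also: 0% = DMSO basal wells and 100% = positive control agonist at 10 µM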)
Outline: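 Titration series tested in agonist mode on beta-lactamase reporter cells; 18 hrs at 37 C after a 5 hr pre-incubation. Readout: CCF4 fluorescence, 2 hrs RT. Hill equation gives EC50 and maximal response.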

[19] = qHTS assay for small molecule activators of the p53 signaling pathway (AID 651743; active = well fitted activation curve with a large enough effect in the signal ratio, not every such curve was filed as active; the % refers to the signal ratio; also: potency is read from the fitted curve at half-maximal effect; as to activation: series mostly up to about 92 µM; % of control where 0% means no effect); conditions: HCT-116 p53RE-bla, beta-lactamase FRET ratio, 16 h; activation: stronger effect = higher value
Outline: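 Here HCT-116 cells with an integrated p53-responsive beta-lactamase gene were incubated with compounds (16 hours, 37 C) after a 5-hour plating period; beta-lactamase activity was detected as fluorescence intensity via B/G FRET substrate.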

[20] = qHTS assay for small molecule antagonists of peroxisome proliferator-activated receptor delta signaling (AID 588535); conditions: HEK293T PPARd-UAS-bla, beta-lactamase FRET ratio, 18 h; 460 nm channel;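 also: cells co-treated with a PPAR-delta agonist as stimulator during compound exposure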
Outline: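 Compounds tested in titration on PPAR-delta-UAS-bla HEK293T cells grown in charcoal/dextran-stripped serum (2%); beta-lactamase activity read via CCF4 emission at 460 and 530 nm.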

Sequence of Nuclear receptor subfamily 1 group I member 2 (Rattus norvegicus) (Q9R1A7 whole entry, looked up): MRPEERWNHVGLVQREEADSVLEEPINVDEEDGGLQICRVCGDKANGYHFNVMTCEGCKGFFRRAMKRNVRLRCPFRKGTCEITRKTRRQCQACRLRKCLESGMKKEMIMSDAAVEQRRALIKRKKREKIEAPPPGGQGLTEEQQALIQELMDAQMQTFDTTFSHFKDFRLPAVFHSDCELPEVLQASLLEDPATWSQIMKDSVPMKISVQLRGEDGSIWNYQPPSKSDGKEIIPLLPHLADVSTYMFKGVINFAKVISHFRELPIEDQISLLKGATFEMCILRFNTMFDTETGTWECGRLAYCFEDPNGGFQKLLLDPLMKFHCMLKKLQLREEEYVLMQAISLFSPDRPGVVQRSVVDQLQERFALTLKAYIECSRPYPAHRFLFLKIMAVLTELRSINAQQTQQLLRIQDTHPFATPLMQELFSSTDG
Sequence of Thyroid hormone receptor beta (Homo sapiens) (P10828 whole entry, looked up): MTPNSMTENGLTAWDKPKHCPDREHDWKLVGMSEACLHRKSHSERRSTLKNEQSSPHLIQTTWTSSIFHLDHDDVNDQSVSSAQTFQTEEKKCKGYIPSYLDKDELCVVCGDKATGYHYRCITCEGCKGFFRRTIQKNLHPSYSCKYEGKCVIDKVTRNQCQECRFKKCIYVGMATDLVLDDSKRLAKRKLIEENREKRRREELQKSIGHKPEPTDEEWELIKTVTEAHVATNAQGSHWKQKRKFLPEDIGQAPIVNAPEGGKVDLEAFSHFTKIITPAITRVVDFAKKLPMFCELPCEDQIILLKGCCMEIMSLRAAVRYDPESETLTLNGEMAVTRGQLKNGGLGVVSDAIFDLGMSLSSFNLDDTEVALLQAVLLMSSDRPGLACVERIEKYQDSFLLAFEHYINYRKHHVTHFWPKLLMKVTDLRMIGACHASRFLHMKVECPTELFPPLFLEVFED
Sequence of Vitamin D3 receptor (Homo sapiens) (P11473 whole entry, looked up): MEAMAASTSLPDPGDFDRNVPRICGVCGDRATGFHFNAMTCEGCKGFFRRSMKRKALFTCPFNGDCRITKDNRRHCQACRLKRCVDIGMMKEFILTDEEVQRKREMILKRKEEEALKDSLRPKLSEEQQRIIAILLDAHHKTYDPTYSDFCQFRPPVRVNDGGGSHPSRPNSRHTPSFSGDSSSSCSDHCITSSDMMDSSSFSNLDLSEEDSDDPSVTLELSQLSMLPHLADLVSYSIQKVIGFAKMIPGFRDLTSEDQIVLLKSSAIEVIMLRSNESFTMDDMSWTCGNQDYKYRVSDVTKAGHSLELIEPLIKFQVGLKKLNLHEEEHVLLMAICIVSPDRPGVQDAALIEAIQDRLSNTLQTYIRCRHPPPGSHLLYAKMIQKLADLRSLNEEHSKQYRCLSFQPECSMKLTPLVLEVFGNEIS
Sequence of Estrogen receptor (Homo sapiens) (P03372 whole entry, looked up): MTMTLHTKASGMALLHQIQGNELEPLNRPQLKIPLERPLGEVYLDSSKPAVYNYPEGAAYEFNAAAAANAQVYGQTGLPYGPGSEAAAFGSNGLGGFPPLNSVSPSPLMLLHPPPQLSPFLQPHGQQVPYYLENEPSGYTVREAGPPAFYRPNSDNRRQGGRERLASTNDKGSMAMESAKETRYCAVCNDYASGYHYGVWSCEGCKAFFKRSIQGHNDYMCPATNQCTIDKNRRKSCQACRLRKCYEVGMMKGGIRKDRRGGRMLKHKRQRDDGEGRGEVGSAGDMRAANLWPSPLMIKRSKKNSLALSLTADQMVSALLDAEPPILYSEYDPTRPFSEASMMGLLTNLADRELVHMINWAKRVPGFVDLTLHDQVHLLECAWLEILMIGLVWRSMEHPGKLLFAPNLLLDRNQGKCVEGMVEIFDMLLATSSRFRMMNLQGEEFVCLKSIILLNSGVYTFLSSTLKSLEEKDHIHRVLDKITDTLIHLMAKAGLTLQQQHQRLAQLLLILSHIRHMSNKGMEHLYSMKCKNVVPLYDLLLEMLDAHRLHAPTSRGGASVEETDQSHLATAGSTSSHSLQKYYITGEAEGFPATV
Sequence of Peroxisome proliferator-activated receptor alpha (Homo sapiens) (Q07869 whole entry, looked up): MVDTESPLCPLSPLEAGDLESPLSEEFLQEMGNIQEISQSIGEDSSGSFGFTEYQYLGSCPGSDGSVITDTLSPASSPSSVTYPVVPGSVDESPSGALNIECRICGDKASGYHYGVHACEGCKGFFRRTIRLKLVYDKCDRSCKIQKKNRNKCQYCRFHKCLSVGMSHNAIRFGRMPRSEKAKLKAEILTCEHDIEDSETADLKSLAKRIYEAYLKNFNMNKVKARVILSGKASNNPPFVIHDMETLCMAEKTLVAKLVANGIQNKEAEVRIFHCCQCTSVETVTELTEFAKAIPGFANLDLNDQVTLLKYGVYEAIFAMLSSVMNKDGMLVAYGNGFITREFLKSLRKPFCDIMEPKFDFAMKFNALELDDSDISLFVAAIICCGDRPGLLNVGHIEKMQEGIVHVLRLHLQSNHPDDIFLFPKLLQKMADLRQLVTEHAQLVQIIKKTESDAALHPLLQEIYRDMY
Sequence of Retinoic acid receptor RXR-alpha (Homo sapiens) (P19793 whole entry, looked up): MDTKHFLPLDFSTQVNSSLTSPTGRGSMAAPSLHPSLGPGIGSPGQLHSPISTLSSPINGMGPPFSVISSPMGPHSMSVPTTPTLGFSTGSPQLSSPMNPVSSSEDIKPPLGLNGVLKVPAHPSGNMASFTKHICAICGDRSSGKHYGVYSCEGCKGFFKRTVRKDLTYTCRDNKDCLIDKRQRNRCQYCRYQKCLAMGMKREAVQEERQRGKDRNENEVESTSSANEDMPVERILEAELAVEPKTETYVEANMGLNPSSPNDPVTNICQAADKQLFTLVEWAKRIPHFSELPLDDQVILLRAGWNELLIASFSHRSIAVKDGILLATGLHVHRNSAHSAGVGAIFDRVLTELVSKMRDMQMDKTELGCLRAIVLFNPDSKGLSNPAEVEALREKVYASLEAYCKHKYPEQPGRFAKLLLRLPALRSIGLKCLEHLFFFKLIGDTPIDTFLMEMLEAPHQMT
Sequence of Peroxisome proliferator-activated receptor gamma (Homo sapiens) (P37231 whole entry, looked up): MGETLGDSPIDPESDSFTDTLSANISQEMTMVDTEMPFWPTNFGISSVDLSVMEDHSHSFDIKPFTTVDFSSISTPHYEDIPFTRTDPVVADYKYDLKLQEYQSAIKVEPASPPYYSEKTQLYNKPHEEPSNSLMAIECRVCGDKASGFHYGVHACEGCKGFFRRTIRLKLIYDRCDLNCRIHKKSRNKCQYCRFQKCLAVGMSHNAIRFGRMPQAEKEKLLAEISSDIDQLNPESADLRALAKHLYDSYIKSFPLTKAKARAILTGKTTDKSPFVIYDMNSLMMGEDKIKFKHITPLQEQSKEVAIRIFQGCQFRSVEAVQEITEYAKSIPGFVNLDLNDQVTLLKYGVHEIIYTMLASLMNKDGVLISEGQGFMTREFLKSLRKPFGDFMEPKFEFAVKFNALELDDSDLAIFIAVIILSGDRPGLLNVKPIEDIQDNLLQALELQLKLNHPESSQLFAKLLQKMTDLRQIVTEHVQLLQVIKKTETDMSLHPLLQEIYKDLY
Sequence of Peroxisome proliferator-activated receptor delta (Homo sapiens) (Q03181 whole entry, looked up): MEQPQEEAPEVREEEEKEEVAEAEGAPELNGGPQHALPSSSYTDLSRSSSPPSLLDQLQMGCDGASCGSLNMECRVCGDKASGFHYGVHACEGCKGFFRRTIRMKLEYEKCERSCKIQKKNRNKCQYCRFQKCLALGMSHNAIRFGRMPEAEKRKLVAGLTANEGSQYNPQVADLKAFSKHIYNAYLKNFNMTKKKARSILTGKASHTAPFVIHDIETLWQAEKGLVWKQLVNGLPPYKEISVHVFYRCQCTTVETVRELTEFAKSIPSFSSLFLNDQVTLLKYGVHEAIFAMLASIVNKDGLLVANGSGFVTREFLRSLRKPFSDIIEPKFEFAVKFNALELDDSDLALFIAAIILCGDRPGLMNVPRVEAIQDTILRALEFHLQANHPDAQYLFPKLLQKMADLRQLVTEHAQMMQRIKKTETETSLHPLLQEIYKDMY

COP(=O)(OC)Oc1ccc([N+](=O)[O-])cc1
inactive: Potency [1] | Potency [2] | activation [3] 0.442% | max response [4] -5.35% | Potency [5] | max response [6] -1.73% | max response [7] -12.8% | Potency [8] | max response [9] -1.53%

CCCCC(CC)COC(=O)Cl (centres undefined)
-5.58%: max response [16]
inactive: Potency [1] | Potency [10] | Potency [11] | Potency [12] | outcome [13] | Potency [15] | Potency [2] | max response [17] -2.38% | activation [3] 2.75% | max response [4] -1.56% | Potency [5] | max response [6] -0.503% | max response [7] -1.32% | Potency [8] | max response [9] 4.58%
-16.3%: max response [14]

Oc1ccc(C2(c3ccc(O)cc3)c3ccccc3-c3ccccc32)cc1
inactive: outcome [18] | activation [3] -0.464% | max response [4] -1.22% | Potency [5] | max response [6] -12.4% | max response [7] -3.45% | max response [9] -3.03%
active: Potency [1] 15.8 µM [inhibitor] | Potency [19] 39.8 µM | Potency [8] 31.6 µM

Brc1c(Br)c(Br)c(Br)c(Br)c1Br
-6.9%: max response [16]
-24.6%: max response [20]
inactive: Potency [1] | outcome [18] | Potency [11] | Potency [15] | Potency [2] | max response [17] 0.275% | activation [19] 2.23% | activation [3] 2.18% | max response [4] -0.494% | Potency [5] | max response [6] 3.38% | max response [7] -0.224% | Potency [8] | max response [9] 0.884%
-7.75%: max response [14]

COP(=S)(OC)Oc1ccc([N+](=O)[O-])c(C)c1
-7.02%: max response [16]
-4.53%: max response [14]
inactive: Potency [1] | outcome [18] | Potency [10] | Potency [11] | Potency [12] | outcome [13] | Potency [15] | Potency [2] | max response [17] -30.1% | activation [19] -5.64% | activation [3] 2.78% | max response [4] -4.6% | Potency [5] | max response [6] -3.17% | max response [7] -7.08% | Potency [8] | max response [9] -1.75%

Clc1ccccc1-c1nnc(-c2ccccc2Cl)nn1
-44.7%: max response [20]
inactive: Potency [1] | outcome [18] | Potency [10] | Potency [12] | outcome [13] | Potency [15] | Potency [2] | max response [17] -5.51% | activation [3] 9.84% | max response [4] -0.0144% | max response [6] -3% | max response [7] -8.84% | Potency [8]
-1.99%: max response [14]
-19.7%: max response [16]

COCC(=O)N(c1c(C)cccc1C)[C@H](C)C(=O)OC
inactive: Potency [1] | outcome [18] | Potency [10] | Potency [11] | Potency [12] | outcome [13] | Potency [15] | max response [17] -14.1% | activation [19] -0.822% | activation [3] 1.21% | max response [4] -0.29% | Potency [5] | max response [6] -2.34% | max response [7] -1.89% | Potency [8] | max response [9] -0.694%
-4.91%: max response [16]
-8.28%: max response [14]

CCOP(=S)(NC(C)C)Oc1ccccc1C(=O)OC(C)C (centres undefined)
inactive: Potency [1] | outcome [18] | Potency [10] | Potency [11] | Potency [12] | outcome [13] | Potency [2] | max response [17] -31.4% | activation [19] 2.9% | activation [3] 4.48% | max response [4] -0.429% | Potency [5] | max response [6] -14.9% | max response [7] -18.9% | Potency [8]
-3.59%: max response [20]
-9.07%: max response [16]

C=CC(=O)NCO
-9.77% and -7.1%: max response [16]
-12.6% and -9.15%: max response [14]
inactive: Potency [1] | outcome [18] | Potency [10] | Potency [12] | outcome [13] | Potency [2] | max response [17] 4.89% and 0.243% | activation [19] 0.261% and -0.511% | activation [3] 0.0723% and 1.42% | max response [4] -1.6% and -1.01% | Potency [5] | max response [6] -3.08% and -9.83% | max response [7] -8.84% and -5.85% | Potency [8] | max response [9] 3.28% and -7.26%
1.4%: max response [20]

COc1nc(C)nc(NC(=O)NS(=O)(=O)c2ccccc2Cl)n1
-7.69%: max response [14]
inactive: Potency [1] | Potency [10] | Potency [11] | Potency [12] | Potency [15] | Potency [2] | max response [17] -1.72% | activation [19] -1.02% | activation [3] 1.34% | max response [4] -1.56% | Potency [5] | max response [6] -0.816% | max response [7] -13% | Potency [8] | max response [9] -1.17%
-9.33%: max response [16]

O=P(OCC(Br)CBr)(OCC(Br)CBr)OCC(Br)CBr (centres undefined)
-17.7%: max response [20]
active: Potency [1] 35.5 µM [inhibitor]
inactive: Potency [2] | activation [19] 10.6% | max response [4] -0.385% | Potency [5] | max response [6] -25.3% | Potency [8] | max response [9] 0.175%

Cc1cc(C)nc(NC(=O)NS(=O)(=O)c2ccccc2C(=O)OC2COC2)n1
-3.21%: max response [14]
2.3%: max response [20]
inactive: Potency [1] | outcome [18] | Potency [10] | Potency [11] | Potency [12] | outcome [13] | Potency [15] | Potency [2] | activation [19] 1.69% | activation [3] -0.244% | max response [4] -2.96% | Potency [5] | max response [6] 18% | max response [7] 8.1% | max response [9] -3.04%
